# Reference: PubChem BioAssay AID435005 (Broad Institute, 2010)
# Among all 300,000 compounds or so, about 2,400 (0.8%) were called active. The list comes from a sample in which actives are over-represented; it also holds similar structures and randomly drawn compounds. Values without a mark were called inactive.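 Rule for the calls: active = Every replicate reaches about 75%, or at least half do and their mean reaches it too (limit read from the data); inconclusive = At least half of replicates reach the limit but their mean does not; inactive = Under half of replicates reach the limit.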
# Assay: inhibitors of cytokine-induced beta cell apoptosis, primary screen, luminescence (AID 435005);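 note: 0% = cytokine-treated negative control wells and 100% = positive control rescue; higher means more ATP so stronger rescue from cytokine killing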
# Conditions: INS-1E cytokine-induced death, ATP luminescence, 48 h; hits give high values; percent of positive-control rescue, neutral wells zero; concentration not given here
row,SMILES,protection from apoptosis
1,O=C(CN1C(=O)NC2(CCCCCC2)C1=O)Nc1ccc([N+](=O)[O-])cc1,0.997%
2,COCCCNC(=O)CC1C[C@H](C(=O)N2CCCCC2)[C@@]2(CCc3ccccc3)c3[nH]c4ccccc4c3CCN2C1=O (some centres not stated),-3.93%
3,CCCCCCCCCCOC(=O)Cn1c(COc2cccc(OC)c2)[n+](C)c2ccccc21,109% (active)
4,N#Cc1cccc(NC(=O)C2CCCN(C(=O)c3ccc(Cl)cc3)C2)c1 (configuration not stated),0.765%
5,O=S(=O)(c1ccc(SCc2ccccc2)nc1)N1CCCCCC1,-5.69%
6,CCN(C[C@H]1N[C@@](Cc2ccccc2)(C(=O)OC)[C@H]2C(=O)N(Cc3ccccc3)C(=O)[C@@H]12)C(=O)c1ccc(C)cc1,13.6%
7,Cc1nc2ccc(NC(=O)c3cccc(S(=O)(=O)N4CCOCC4)c3)cc2s1,-1.06%
8,COc1cc2cc(C(=O)N/N=C/c3cccc(OC)c3OC)[nH]c2cc1OC,0.139%
9,Cc1ccc(S(=O)(=O)N2CCN(c3ncnc4ccccc34)CC2)cc1,102% (active)
10,COc1cc(NC(=O)c2ccccc2NS(=O)(=O)c2ccc(Cl)s2)cc(OC)c1,111% (active)
11,CC(C)OCCCNc1ncnc2c1[nH]c1ccc(F)cc12,104% (active)
12,COc1cc(Cl)c(C)cc1NC(=O)CSc1nnc(CN2CCCC2)o1,2.22%
13,COc1ccc2c(c1)CCNC2Cc1ccc(OC)c(O)c1 (configuration not stated),-7.35%
14,COc1ccc(CCNC(=O)CSc2nnc(CNC(=O)c3cccs3)o2)cc1OC,-5.35%
15,Cc1ccc(-c2nn(-c3ccccc3)cc2/C=N/NC(=O)c2ccc3c(c2)OCO3)cc1,110% (active)
16,COc1ccc2nc3n(c(=O)c2c1)-c1cc(C)ccc1C(=O)NC3Cc1ccc(O)cc1 (configuration not stated),9.76%
17,Cc1ccc(SCc2c(C(=O)N/N=C/C3CC=CCC3)nnn2-c2nonc2N)cc1 (configuration not stated),-2.44%
18,CCOc1ccccc1Nc1nnc(SCC(=O)NCC2CCCO2)s1 (configuration not stated),-3.28%
19,O=C1NC[C@@H](c2ccccc2)OC(=O)[C@H](Cc2ccc(F)cc2)CC/C=C/C[C@H]1CC(=O)N(CCO)Cc1ccccc1,5.81%

row,SMILES,protection from apoptosis
1,Oc1c(CN2CCCC2)cc(COCc2ccccc2)c2cccnc12,73%
2,O=C(CCCO)N/N=C/c1cc(Br)ccc1O,2.57%
3,Cc1ccc(NC(=O)C2CC2)cc1S(=O)(=O)N1CCOCC1,-4.34%
4,CCOC(=O)c1cnc(-n2nc(C)cc2C)nc1Nc1cccc(C(C)=O)c1,8.92%
5,O=C(N/N=C/c1ccccc1O)/C(=C/c1ccccc1)CCO,85.8% (active)
6,COC(=O)c1ccccc1NC(=S)NC(=O)c1ccccc1F,1.17%
7,Cc1cc(Nc2ccccc2)n(C(=O)c2ccc(N)cc2)n1,-16.4%
8,O=C(CNC(=O)c1n[nH]c2ccccc12)Nc1cc(Cl)ccc1Cl,-6.41%
9,COc1cccc(NC(=O)COC(=O)c2ccc3ccccc3n2)c1,-5.49%
10,COc1ccc(C)cc1S(=O)(=O)N1CCN(S(=O)(=O)c2cc(C(=O)O)ccc2C)CC1,-3.1%
11,Cc1ccc(CNC(=O)COc2ccc(S(=O)(=O)NC(C)C)cc2)cc1,-8.98%
12,CC(=O)c1ccc(NC(=O)CSc2nc3ccccc3c(=O)n2CCCN2CCOCC2)cc1,-12.1%
13,Nn1c(SCC(=O)NC2CCCc3ccccc32)nnc1C1CC1 (configuration not stated),-5.42%
14,Cc1cc(CN(C)C(=O)c2cc(COc3ccc(C)c(C)c3)on2)n[nH]1,-0.122%
15,Cc1nnc(N/N=C/c2ccccn2)[nH]c1=O,109% (active)
16,C=CCC[C@H](Cc1ccc(F)cc1)C(=O)OC[C@H](C)NC(=O)[C@H](CC=C)CC(=O)N(CCO)Cc1ccccc1,2.93%
17,COc1ccc(S(=O)(=O)N2CCCCC2)cc1NC(=O)COc1ccccc1,3.1%
18,COc1cc(/C=C/C(=O)Nc2ccc(OC)c(S(=O)(=O)N3CCOCC3)c2)ccc1OCC#N,4.79%
19,COc1ccc(NC(=O)/C(Cl)=C(/Cl)S(=O)Cc2ccc(C)cc2)cn1 (configuration not stated),106% (active)

row,SMILES,protection from apoptosis
1,COc1ccccc1C(=O)OCC(=O)Nc1cccc(S(=O)(=O)NC2=NCCCCC2)c1,-2.64%
2,Cc1ccc(Nc2ccccc2N)cc1,-7.56%
3,O=S(=O)(NCC1CN(S(=O)(=O)c2ccc3c(c2)OCCO3)C1)c1c(F)cccc1F,-0.452%
4,COc1ccc(C(=O)COC(=O)c2ccc([N+](=O)[O-])s2)cc1OC,4.99%
5,CN(Cc1ccc(CNC[C@H]2O[C@@H](n3cnc4c(N)ncnc43)[C@H](O)[C@@H]2O)o1)S(C)(=O)=O,-10.1%
6,CCOC(=O)c1ccc(-c2ccc(C(=O)Nc3cccnc3)o2)cc1,3.72%
7,COc1ccccc1NC(=O)CCCc1c[nH]c2ccccc12,6.21%
8,CCOC(=O)c1ccc(NC(=O)Cn2nnc(-c3ccc(C)cc3)n2)cc1,3.31%
9,C/C(=N\NC(=O)Cc1ccc(Cl)cc1)c1ccccn1,87.6% (active)
10,Cc1noc(C)c1C(=O)N1CCOCC1,-4.19%
11,COC(=O)c1c(NC(=O)COc2ccc(Cl)cc2Cl)sc2c1CC(C)(C)NC2(C)C,114% (active)
12,O=C(Nc1ccccc1)N1CCC(C(=O)N2CCN(Cc3ccccc3)CC2)CC1,-2.8%
13,CSc1ccc(NC(=O)/C=C/C(=O)O)cc1,-4.41%
14,CCOC(=O)Cn1c(-c2cccnc2Cl)nc2ccccc21,-2.69%
15,COc1ccc(S(=O)(=O)N2CCCCCC2)cc1NC(=O)Cc1ccc(OC)c(OC)c1,-0.791%
16,CCOC(=O)C1=C(CN2CCc3ccccc32)NC(=O)NC1c1ccc(Cl)cc1 (configuration not stated),-0.812%
17,COc1ccc(-c2nc3cnccn3c2NC2CCCCC2)cc1-c1cccc(Cl)c1,-8.81%
18,COc1ccc(C(=O)C(C)OC(=O)c2cccc(S(=O)(=O)Nc3c(C)n(C)n(-c4ccccc4)c3=O)c2)cc1 (configuration not stated),-20.9%
19,Cc1[nH]n(-c2ccccc2)c(=O)c1/C=N/NC(=O)c1ccoc1C,107% (active)
